Results taken from publication PMC4336329 (PLoS ONE, 2015).
The whole screen tested about 310,000 compounds, of which about 14,000 (4.5%) showed an effect of 50% or more. The effect is printed as a negative number. Many of the other results were omitted from the sample, so strong results are more common in it than they were.

Biological target: human ether-à-go-go-related gene (hERG) potassium channel (human, UniProt Q12809)
Assay: primary screen, population patch clamp on CHO cells stably expressing hERG; higher = less effect of the substance
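Also: peak tail current of the secondary pulse compared with the same well before compound.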

human ether-à-go-go-related gene (hERG) potassium channel, sequence (Q12809 whole entry, looked up): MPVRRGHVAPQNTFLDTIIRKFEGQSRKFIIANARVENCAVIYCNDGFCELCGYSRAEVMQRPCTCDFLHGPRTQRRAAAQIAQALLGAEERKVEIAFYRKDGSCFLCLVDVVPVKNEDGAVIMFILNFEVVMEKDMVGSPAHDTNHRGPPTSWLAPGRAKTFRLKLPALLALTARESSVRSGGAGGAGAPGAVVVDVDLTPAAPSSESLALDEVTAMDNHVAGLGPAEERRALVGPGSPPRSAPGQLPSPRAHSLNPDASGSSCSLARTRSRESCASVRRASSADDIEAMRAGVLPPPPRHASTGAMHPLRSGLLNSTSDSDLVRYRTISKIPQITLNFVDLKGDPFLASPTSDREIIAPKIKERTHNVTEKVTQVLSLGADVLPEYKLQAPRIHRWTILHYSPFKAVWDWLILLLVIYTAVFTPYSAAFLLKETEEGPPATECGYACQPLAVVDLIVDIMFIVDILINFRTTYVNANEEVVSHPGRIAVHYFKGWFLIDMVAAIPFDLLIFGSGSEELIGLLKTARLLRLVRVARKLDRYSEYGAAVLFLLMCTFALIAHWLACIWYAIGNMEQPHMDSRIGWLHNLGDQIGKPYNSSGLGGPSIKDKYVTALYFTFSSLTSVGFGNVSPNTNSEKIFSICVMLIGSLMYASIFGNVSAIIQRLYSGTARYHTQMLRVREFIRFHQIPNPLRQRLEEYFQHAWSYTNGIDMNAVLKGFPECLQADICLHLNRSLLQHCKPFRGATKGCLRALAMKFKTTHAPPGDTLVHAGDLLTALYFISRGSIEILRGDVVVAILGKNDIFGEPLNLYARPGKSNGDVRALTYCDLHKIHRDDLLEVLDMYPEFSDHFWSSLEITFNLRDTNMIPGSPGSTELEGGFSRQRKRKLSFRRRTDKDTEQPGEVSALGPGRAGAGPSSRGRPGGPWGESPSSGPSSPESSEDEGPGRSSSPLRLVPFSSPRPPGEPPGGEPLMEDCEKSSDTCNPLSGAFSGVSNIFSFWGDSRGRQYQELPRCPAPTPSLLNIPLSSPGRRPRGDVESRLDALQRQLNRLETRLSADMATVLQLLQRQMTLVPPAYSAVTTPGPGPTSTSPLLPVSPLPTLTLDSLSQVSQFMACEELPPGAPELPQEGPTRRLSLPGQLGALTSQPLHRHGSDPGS

| Structure (SMILES) | hERG current change (%, negative = inhibition) at 10uM |
| --- | --- |
| Cc1nn(Cc2ccc(Cl)c(Cl)c2)c(C)c1NC(=O)c1cc(-c2ccc3c(c2)OCO3)on1 | 6.42% |
| CC(=O)Nc1ccc(CN2CCC(Oc3ccc(C(=O)N4CCCC4)cc3)CC2)cc1 | -21.3% |
| CCC(CC)C(=O)Nc1cc(C)cc(C)c1 | 0.735% |
| Cc1ccc2c(c1)N(C(=O)CCC(=O)NC1CCN(Cc3ccccc3)CC1)CC(C)O2 (stereo not shown) | -67.1% |
| CN1CCN(C(=O)CN(CCc2ccccc2)S(C)(=O)=O)CC1 | 11% |
| CC(=O)N1CCc2cc(S(=O)(=O)NC(CC(C)C)C(=O)N3CCCC3)ccc21 (stereo not shown) | -20.2% |
| COCCCn1c(SCC(=O)OC2CCCCC2)nnc1-c1ccco1 | -56% |
| COc1ccc(C(=O)NC2CC3CCCC(C2)N3Cc2ccccc2)cc1OC (stereo not shown) | -23.6% |
| CCCCN(C(=O)c1cc2c(s1)CCC2)c1c(N)n(CCCC)c(=O)[nH]c1=O | -0.537% |
| CCOc1ccc(C(=O)COC(=O)CN2C(=O)NC3(CCCCC3C)C2=O)cc1 (stereo not shown) | -42.7% |
| O=C(CN1CCC(O)(c2ccc3c(c2)OCO3)CC1)NC1CCCCC1 | 3.07% |
| CCCCn1c(O)c(C(C)=NC(Cc2c[nH]c3ccccc23)C(=O)OC)c(=O)[nH]c1=O (stereo not shown) | -52.1% |
| COc1ccc(-n2nc(C(=O)NCC(=O)NC(C)C)c3ccccc3c2=O)c(OC)c1 | 11.3% |
| N#CCC(=O)Nc1nc(-c2ccc3c(c2)OCCO3)cs1 | 13.1% |
| Cc1ccc(-c2cn(C[C@H]3CC[C@@H]([C@@H]4CC[C@H](Cn5cc(-c6ccc(C)cc6)nn5)O4)O3)nn2)cc1 | -7.99% |
| COc1cccc2cc(C(=O)NCCC3=CCCCC3)c(=O)oc12 | 2.79% |
| CC1(C)Cc2c(cnn2-c2ccc(F)cc2)C(NC(=O)C2=NNC(=O)CC2)C1 (stereo not shown) | -68.4% |
| Cc1onc(-c2c(F)cccc2Cl)c1C(=O)Nc1cccc2nsnc12 | -20.6% |
| O=C(/C(=C/O)N=Nc1ccccc1)c1ccncc1 | -12.1% |
| O=C(CNc1cccc([N+](=O)[O-])c1)N/N=C/c1ccc([N+](=O)[O-])o1 | -36% |
| O=C1C2CCCN2C(=O)N1CCCCN1CCN(CCO)CC1 (stereo not shown) | -14.9% |
| O=C(CN1CCN(Cc2ccccc2)C1=O)NCCCN1CCOCC1 | 5.12% |
| O=C(C1CCC1)N(CCc1ccccc1)Cc1nc2ccccc2c(=O)[nH]1 | -4.04% |
| CC1CCCCN1C(=O)c1cc2nc(-c3ccccc3)cc(-c3ccccc3)n2n1 (stereo not shown) | -14.5% |
| COc1ccc(-c2csc(NC(=O)c3ccc(S(=O)(=O)N4CCc5ccccc5C4)cc3)n2)c(OC)c1 | 23% |
| O=C1NCN(c2ccccc2)C12CCN(CCCC(c1ccc(F)cc1)c1ccc(F)cc1)CC2 | -75.8% |
| Cc1cc(C(=O)N/N=C/c2ccco2)c2ccccc2n1 | 1.37% |
| CCCn1c(N2CCN(Cc3ccc(Cl)cc3)CC2)nc2ccccc21.Cl | -69.8% |
